Active and inactive are the calls of the source. How the source made its calls: active means hit-call score of the fitted dose curve at least 0.9, where 1 is the maximum; inactive means score below 0.9.

The AC50 is the concentration at which the activity in the assay is half-maximal.

Read-out in the experiment: Peroxisomal acyl-coenzyme A oxidase 1 (ACOX1) gene, ACOX1 (gene 51)
Description: LTEA_HepaRG_ACOX1: Life Technologies and Expression Analysis (LTEA) Assay for Peroxisomal acyl-coenzyme A oxidase 1 (ACOX1) gene using HepaRG (AID 2283467). As to conditions: mRNA level, 48 h; actives raise or lower the signal. On the procedure:
LTEA_HepaRG is a cell based, multiplexed-readout assay that uses HepaRG, a human liver cell line, with measurements taken at 48 hours after chemical dosing on a 96-well plate.LTEA_HepaRG_ACOX1 is one of 102 assay component(s) measured in the LTEA HepaRG cell culture assay. It is a marker of Steatosis.Data from the assay component LTEA_HepaRG_ACOX1 was analyzed into 1 endpoint. This assay endpoint, LTEA_HepaRG_ACOX1, was analyzed with bidirectional fitting relative to DMSO as the negative control and baseline of activity. Using a type of inducible reporter, measures of mRNA induction for gain or loss-of-signal activity can be used to understand regulation of transcription factor activity. To generalize the intended target to other relatable targets, this assay endpoint is annotated to the oxidase intended target family, where the subfamily is steatosis.
A total of 1060 chemcials from the ToxCast library were tested in eight-point concentration-response experiments. Cell culture and cytotoxicity assays were conducted at Thermo Fisher Scientific's Custom Services facility (Madison, WI). A single lot of human HepaRG cells (Thermo Fisher Scientific, Frederick, MD) was used for the cell culture experiments. 96-well format collagen type I coated plates of human HepaRG cells were prepared using established methods. Briefly, cryopreserved HepaRG cells were thawed, plated at a density of approximately 100,000 cells/well in HepaRG Thaw, Plate, and General Purpose media (HPRG770, Thermo Fisher Scientific), and incubated for 48 hours. 0.5% DMSO was selected as vehicle control to balance the requisite need of DMSO in HepaRG cultures to maintain differentiation (for example, baseline metabolism, proportions of hepatocytes vs. cholangiocytes), while enabling further hepatic receptor pathway activation (for example, PXR and CAR) in response to chemical exposure. 48 hours after plating, the culture medium was replaced with HepaRG Serum-Free Incudtion Media. Cells were exposed to each test chemical in duplicate and maintained in CO2 incubators for another 48 hours. Chemical plates were thawed to room temperature and 200x concentrations of treatment groups were prepared. 8-point conentration-reponse curves were made with the highest exposure at 100 uM, followed by half-log dilutions, all in 0.5% DMSO. Each test plate contained variouse controls, induction positive controls (1mM phenobarbital), cytotoxicity positive controls ([…] aflatoxin B1), vehicle controls (0.5% DMSO), and total lysis controls (0.5% DMSO). Cell morphology images were taken using an Essen IncuCyte FLR automated microscope, with six 96-well plates imaged in about 24 minutes. Images were captured and exported and JPEG files. Spent culture media was transfered to black-well plates for the LDH assay, and remaining media was sorted at -80 C for later use. Cells were treated with RLT buffer and frozen until shipped for gene expression analysis. Total RNA was isolated from the cell suspension in 75 uL of Buffer RLT (Qiagen, Germantown, MD 20874) by Quintiles/Expression Analysis (Durham, NC) using a custom isolation procedure. Total RNA from each plate well was transferred to a preamplification plate. Fluidigm's 96.96 Dynamic ArrayTM (Fluidigm, Amsterdam, the Netherlands) technology was used for gene expression analyses by quantitative reverse transcription polymerase chain reaction (qRT-PCR, performed by Quintiles/Expression Analysis, Durham, NC)89. Standard TaqManTM Assays (Applied Biosystems/ThermoFisher Scientific, Foster City, CA) were used to assess the expression of 93 genes selected based on their selectivity and sensitivity to important hepatic receptors known to be modulated by environmental chemicals; importance in human hepatocyte functionality; and hepatotoxicity. […]
`Clc1cc(Cl)c2c(c1)N=C1CCCCCN1C2`: the call was inactive. Regarding `CCCCCCCCCCCCO`, the call was inactive. As to `COc1cccc([C@H](O)C2CCN(CCc3ccc(F)cc3)CC2)c1OC`, the molecule was called inactive. On to `CC[C@@H]1C[C@H](N(Cc2cc(C(F)(F)F)cc(C(F)(F)F)c2)C(C)=O)c2cc(C(F)(F)F)ccc2N1C(=O)OC(C)C`, for which the call was inactive. On the same count and under the same terms, the result for `Oc1ccccc1` reads “inactive”.

As for `CCCCCCCCN(C)CCCCCCCC`, the result was inactive. For the molecule `CCN(Cc1cccnc1)C(=O)c1cccc(Cl)c1[C@]1(C)C(=O)N(Cc2ccc(OC)cc2OC)c2ccc(Cl)cc21`, the AC50 was 18.2 µM (active). `CCCCCc1ccc(N)cc1`: the outcome was inactive. Consider `CN1C(=O)N(c2ccccc2Br)Cc2cnc(Nc3ccc4c(c3)OCC(CO)O4)nc21` (stereo not given), for which the AC50 was 77.9 µM (active). As for `Oc1ccc2ccccc2c1`, the call was inactive.

As to `C[C@]12CC[C@@H]3c4ccc(O)cc4CC[C@H]3[C@@H]1CCC2=O`, the molecule was classed as inactive.

As for `CC[C@H](NC(=O)c1cc(F)ccc1NS(=O)(=O)c1cccc2cccnc12)c1ccccc1`, the AC50 was 71.3 µM (active). Take `O=C(O)Cn1c(=O)n(Cc2ccc(Br)cc2F)c(=O)c2ccc(Cl)cc21`: the call was inactive. The same measure, in the same setting: in the case of `CN1C(=O)CC[C@H]1c1cccnc1` it was “inactive”.

Take `CN(C)C(=O)C1(N2CCCCC2)CCN(CC[C@@]2(c3ccc(Cl)c(Cl)c3)CN(C(=O)c3ccccc3)CCO2)CC1`: the AC50 is 88.1 µM (active).

For the molecule `CC1=CC(=O)/C(=C(/C)O)C(=O)O1`, the molecule was classed as inactive. On the same count and under the same terms, in the case of `CCCCCCCC[Si](OCC)(OCC)OCC` it was “inactive”; in that of `CC(C)(O)c1ccc(CNC(=O)c2cccnc2Oc2ccc3nonc3c2)cc1`, “inactive”; in that of `CCOC(=O)O[C@H](C)OC(=O)c1ccc2c(c1)cc(C(=O)NC1CCN(C(C)C)CC1)n2Cc1cc(-c2ccc(Cl)s2)on1`, “inactive”. Still for that read-out and setting: in the case of `CO[C@H]1/C=C/O[C@@]2(C)Oc3c(C)c(O)c4c(O)c(c(/C=N/N5CCN(C)CC5)c(O)c4c3C2=O)NC(=O)/C(C)=C\C=C\[C@H](C)[C@H](O)[C@@H](C)[C@@H](O)[C@@H](C)[C@H](OC(C)=O)[C@@H]1C` it was “inactive”.

Turning to `Cc1cc2c(cc1C(F)(F)F)N(C(=O)Nc1ccc(Oc3cccnc3C)nc1)CC2`, the AC50 is 46 µM (active). Same read-out and setting: the result for `CC(C)(c1cc(Br)c(O)c(Br)c1)c1cc(Br)c(O)c(Br)c1` reads 89.1 µM (active); that for `CC(C)(C)c1csc(-c2cc3cc(OCc4ccccc4CC(=O)O)ccc3o2)n1`, 72.1 µM (active). `c1ccc2n[nH]nc2c1`: the call was inactive.

As for `O=C(O)c1ccccc1-n1cc(C(=O)O)c(=O)c2cc(Nc3c(F)cc(F)cc3Cl)c(Cl)cc21`, the molecule was called inactive.

`C[C@]12CC[C@@H]3c4ccc(O)cc4CC[C@H]3[C@@H]1CC[C@H]2O`: the result was inactive. The same measure, in the same setting: in the case of `O=C1CCC(C2CCCCC2)CC1` it was “inactive”. Same read-out and setting: in the case of `Cc1cn([C@H]2C[C@H](N=[N+]=[N-])[C@@H](CO)O2)c(=O)[nH]c1=O` it was “inactive”. Turning to `CN(C[C@@H](CC[N+]12CCC(C3CCCCC3)(CC1)CC2)c1ccc(Cl)c(Cl)c1)C(=O)c1cc(C(F)(F)F)cc(C(F)(F)F)c1`, the AC50 is 63.5 µM (active). On the same count and under the same terms, the result for `NC(=O)c1nc(-c2cccc(-c3cc(F)ccc3OCC(F)(F)C(F)(F)F)c2)n[nH]1` reads 81.4 µM (active). With `CCCCOC(=O)c1ccc(O)cc1`, the molecule was called inactive. On the same count and under the same terms, in the case of `CCCCCCCCCCCO` it was “inactive”; in that of `c1ccc2ccccc2c1`, “inactive”; in that of `O=C(OCCCCCCOC(=O)c1ccccc1)c1ccccc1`, “inactive”. Same read-out and setting: in the case of `Cc1ccc2oc(CN(Cc3ccccc3)C(=O)Nc3c(F)cc(F)cc3F)c(-c3ccc(Cl)cc3)c2c1` it was “inactive”. Turning to `Cc1oc2c(NC(=O)c3c(Cl)cccc3Cl)cccc2c1C(C)(C)O`, the AC50 is 30 µM (active).

For `COc1cc(C(=O)NC2CCN(C)CC2)ccc1Nc1ncc2c(n1)N(C1CCCC1)CC(F)(F)C(=O)N2C`, the AC50 is 12.2 µM (active). In the case of `CC(O)CC(C)(C)O` (stereo not given), the outcome was inactive. On the same count and under the same terms, in the case of `CCN(Cc1cccc(S(=O)(=O)O)c1)c1ccc(C(=C2C=CC(=[N+](CC)Cc3cccc(S(=O)(=O)O)c3)C=C2)c2ccccc2S(=O)(=O)[O-])cc1` it was “inactive”. On to `O=C(O)Cc1cc(I)c(Oc2ccc(O)c(I)c2)c(I)c1`, for which the AC50 is 86 µM (active).
